The values that follow come from the supplement of paper PMC10849652.

The full data set covers some 8,800 targets. This sample favours those with a hit. About 0.5% of all pairs of compound and target were hits.

UniProt Q13409, sequence (Q13409 whole entry, looked up): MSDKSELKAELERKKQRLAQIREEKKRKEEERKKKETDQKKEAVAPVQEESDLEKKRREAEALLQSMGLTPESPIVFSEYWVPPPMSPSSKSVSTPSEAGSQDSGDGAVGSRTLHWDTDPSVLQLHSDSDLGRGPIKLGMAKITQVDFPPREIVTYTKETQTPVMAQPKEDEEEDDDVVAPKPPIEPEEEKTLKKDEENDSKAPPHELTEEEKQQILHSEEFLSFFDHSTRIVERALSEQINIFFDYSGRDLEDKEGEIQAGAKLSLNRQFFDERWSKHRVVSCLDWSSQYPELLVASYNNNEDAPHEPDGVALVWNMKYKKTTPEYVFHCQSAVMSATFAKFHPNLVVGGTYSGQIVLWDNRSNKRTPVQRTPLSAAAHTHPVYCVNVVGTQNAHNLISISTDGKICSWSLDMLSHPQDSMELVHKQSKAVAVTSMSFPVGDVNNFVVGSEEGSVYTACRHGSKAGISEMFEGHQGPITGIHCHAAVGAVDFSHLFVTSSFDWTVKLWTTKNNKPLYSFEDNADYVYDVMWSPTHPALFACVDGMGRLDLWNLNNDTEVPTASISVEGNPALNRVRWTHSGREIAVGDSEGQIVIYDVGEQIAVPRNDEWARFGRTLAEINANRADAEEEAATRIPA
UniProt Q06547, sequence (Q06547 whole entry, looked up): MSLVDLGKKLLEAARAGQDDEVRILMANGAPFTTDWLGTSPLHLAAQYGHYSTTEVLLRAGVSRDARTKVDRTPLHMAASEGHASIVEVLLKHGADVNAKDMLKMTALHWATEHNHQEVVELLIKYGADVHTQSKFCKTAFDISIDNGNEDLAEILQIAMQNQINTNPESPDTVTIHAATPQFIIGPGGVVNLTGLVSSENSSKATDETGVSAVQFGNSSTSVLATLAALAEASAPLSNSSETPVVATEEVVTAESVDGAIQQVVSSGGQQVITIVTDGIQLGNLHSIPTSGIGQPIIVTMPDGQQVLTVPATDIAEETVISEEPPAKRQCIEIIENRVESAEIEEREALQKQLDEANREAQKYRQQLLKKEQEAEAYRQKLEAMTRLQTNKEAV
UniProt Q92616, sequence (Q92616 whole entry, looked up): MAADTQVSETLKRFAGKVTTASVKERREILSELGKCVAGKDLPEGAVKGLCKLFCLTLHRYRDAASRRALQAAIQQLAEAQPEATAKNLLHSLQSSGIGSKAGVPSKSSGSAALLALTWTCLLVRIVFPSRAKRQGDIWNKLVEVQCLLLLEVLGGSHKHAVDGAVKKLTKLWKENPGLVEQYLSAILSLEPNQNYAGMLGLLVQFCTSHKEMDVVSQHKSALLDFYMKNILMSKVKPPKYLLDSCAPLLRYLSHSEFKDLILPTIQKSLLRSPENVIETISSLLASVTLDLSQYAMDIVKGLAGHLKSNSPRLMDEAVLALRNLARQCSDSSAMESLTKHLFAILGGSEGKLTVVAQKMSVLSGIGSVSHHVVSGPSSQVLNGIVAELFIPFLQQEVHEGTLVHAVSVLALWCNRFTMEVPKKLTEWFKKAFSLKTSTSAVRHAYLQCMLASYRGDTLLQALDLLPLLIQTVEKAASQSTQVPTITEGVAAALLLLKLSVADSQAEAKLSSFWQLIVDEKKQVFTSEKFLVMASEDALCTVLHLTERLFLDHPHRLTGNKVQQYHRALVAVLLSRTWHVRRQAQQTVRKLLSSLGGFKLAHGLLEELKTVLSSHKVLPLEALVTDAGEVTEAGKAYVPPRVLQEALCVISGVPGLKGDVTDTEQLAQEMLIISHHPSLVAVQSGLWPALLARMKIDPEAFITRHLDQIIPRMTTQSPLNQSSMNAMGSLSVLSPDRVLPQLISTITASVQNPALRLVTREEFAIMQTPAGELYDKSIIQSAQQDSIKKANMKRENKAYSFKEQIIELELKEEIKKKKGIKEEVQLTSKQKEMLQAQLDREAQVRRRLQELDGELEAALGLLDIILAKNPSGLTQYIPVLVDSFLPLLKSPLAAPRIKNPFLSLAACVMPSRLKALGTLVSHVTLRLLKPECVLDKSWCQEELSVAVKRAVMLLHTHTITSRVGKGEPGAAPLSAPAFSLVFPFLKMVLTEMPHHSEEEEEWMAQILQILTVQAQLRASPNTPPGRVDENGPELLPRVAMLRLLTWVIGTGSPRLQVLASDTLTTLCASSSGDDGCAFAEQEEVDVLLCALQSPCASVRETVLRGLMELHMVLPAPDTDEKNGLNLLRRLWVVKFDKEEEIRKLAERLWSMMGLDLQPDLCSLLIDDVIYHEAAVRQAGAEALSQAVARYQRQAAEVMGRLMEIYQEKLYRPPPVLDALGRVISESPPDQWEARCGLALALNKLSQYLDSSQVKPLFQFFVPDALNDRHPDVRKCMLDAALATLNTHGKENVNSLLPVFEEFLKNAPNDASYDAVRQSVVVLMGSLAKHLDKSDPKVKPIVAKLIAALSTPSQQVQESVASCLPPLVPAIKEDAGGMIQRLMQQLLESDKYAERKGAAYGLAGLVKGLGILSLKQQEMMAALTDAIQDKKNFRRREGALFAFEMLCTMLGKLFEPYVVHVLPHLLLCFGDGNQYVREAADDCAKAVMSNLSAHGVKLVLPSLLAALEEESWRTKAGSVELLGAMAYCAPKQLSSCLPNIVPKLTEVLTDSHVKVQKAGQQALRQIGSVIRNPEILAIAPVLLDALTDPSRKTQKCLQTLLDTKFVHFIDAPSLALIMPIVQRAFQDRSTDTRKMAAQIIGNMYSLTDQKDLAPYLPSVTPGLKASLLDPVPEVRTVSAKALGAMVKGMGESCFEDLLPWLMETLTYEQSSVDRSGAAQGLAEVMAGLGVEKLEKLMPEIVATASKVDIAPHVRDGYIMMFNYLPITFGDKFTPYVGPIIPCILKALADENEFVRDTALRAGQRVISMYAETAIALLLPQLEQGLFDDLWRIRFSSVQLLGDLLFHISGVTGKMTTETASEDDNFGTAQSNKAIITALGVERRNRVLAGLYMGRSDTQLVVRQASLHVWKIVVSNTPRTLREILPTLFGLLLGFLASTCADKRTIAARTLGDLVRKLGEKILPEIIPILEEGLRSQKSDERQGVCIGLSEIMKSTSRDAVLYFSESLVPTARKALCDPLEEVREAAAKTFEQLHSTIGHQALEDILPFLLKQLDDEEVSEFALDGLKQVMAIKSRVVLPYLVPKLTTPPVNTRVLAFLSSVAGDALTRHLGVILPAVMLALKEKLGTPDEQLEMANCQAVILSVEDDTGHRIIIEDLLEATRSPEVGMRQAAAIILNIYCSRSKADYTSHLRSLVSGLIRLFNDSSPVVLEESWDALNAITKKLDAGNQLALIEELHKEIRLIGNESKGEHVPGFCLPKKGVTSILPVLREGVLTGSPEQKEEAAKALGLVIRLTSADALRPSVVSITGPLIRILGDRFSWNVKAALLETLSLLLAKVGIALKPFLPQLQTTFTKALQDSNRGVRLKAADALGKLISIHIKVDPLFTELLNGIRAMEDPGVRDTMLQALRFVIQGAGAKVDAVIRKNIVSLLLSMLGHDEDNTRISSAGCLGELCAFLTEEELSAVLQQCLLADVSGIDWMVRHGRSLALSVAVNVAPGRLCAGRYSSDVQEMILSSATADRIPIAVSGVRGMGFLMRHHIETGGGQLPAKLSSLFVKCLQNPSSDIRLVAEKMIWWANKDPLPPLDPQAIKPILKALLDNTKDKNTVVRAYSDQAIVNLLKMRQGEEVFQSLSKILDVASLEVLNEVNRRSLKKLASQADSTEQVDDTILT
UniProt Q86UY5, sequence (Q86UY5 whole entry, looked up): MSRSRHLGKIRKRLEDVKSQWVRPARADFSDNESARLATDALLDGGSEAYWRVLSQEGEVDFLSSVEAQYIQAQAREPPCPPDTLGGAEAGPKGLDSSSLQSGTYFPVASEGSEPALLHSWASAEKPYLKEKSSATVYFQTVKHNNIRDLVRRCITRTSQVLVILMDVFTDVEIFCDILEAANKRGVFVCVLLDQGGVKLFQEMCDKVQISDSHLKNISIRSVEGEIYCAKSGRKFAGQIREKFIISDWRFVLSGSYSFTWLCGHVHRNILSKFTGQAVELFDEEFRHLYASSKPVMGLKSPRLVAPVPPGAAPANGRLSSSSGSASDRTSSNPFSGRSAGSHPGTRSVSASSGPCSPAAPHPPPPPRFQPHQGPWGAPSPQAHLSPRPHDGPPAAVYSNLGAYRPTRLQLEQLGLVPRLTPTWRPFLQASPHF
UniProt O95571, sequence (O95571 whole entry, looked up): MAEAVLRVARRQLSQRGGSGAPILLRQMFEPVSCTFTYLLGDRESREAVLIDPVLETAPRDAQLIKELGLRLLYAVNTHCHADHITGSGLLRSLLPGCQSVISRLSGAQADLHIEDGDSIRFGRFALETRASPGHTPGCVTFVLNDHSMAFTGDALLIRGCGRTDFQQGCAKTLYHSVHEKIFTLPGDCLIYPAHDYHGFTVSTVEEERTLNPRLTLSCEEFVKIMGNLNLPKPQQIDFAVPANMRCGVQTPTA
UniProt O75521, sequence (O75521 whole entry, looked up): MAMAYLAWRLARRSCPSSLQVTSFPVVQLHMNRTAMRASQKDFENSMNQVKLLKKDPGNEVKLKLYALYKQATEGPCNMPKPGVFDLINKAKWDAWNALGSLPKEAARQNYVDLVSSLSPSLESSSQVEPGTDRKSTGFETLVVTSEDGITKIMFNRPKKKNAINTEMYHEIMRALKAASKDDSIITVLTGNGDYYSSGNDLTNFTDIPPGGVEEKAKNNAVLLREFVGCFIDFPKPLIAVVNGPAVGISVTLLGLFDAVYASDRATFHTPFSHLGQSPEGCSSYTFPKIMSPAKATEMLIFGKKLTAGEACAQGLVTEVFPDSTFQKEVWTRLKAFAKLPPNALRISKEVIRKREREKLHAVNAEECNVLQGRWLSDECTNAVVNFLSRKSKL
UniProt P0C2W1, sequence (P0C2W1 whole entry, looked up): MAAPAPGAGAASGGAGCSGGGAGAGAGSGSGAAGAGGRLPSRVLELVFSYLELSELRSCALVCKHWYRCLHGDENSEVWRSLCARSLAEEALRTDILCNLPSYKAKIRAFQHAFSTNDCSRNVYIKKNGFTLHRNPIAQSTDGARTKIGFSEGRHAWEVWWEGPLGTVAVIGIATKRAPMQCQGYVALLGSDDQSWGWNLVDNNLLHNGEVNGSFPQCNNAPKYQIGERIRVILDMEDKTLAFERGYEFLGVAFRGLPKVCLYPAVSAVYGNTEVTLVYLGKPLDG

Compound in this test: C1=CC(=CC=C1C2=NC3=C(N2)C=C(C=C3)C(=O)N)OC4=CC=C(C=C4)Cl
Nature of the test: log2 fold change, soluble protein after heating vs DMSO (PISA); higher = thermal stabilisation; K562 lysate, 10 uM; active = over 0.2 and 3.5 SD of the protein, either way, in both replicates (recomputed). The essentials: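 A 30 min treatment with 10 μM compound was applied to crude K562 extract at 1 mg/mL protein in PBS pH 7.4 with 1 mM MgCl2. Heating for 3 min spanned 48°C-58°C, after which aliquots were pooled, adjusted to 0.5% NP-40 at 4°C and spun at 21,000xg for 90 min. TMTpro 16plex LC-MS/MS of the supernatant, with channel sums equalised, gave values recorded as log-two fold change in thermal stability against solvent controls, from duplicates.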
In the case of FAU (UniProt E9PR30), the log2 fold change was -0.059 (inactive).
Then FTSJ3 (UniProt Q8IY81), with 0.002 (inactive); and GALK1 isoform 2 (UniProt P51570), with 0.01 (inactive).
Consider FHOD1 (UniProt Q9Y613), for which the log2 fold change was 0 (inactive).
As for FNTB (UniProt P49356), the log2 fold change was 0.011 (inactive).
ETHE1 (UniProt O95571): the log2 fold change was 0.039 (inactive).
Take GATAD2A isoform 3 (UniProt Q86YP4): the log2 fold change was -0.003 (inactive).
As for DYNC1I2 isoform 2 (UniProt Q13409), the log2 fold change is 0.108 (inactive).
With EIF3I (UniProt Q13347), the log2 fold change is -0.029 (inactive).
With ENSA isoform 3 (UniProt O43768), the log2 fold change was 0 (inactive).
Then GDPD1 (UniProt Q8N9F7), with -0.112 (inactive).
Then EEF1A1, A0A087WVQ9, with 0.054 (inactive).
With FAM98A (UniProt Q8NCA5), the log2 fold change is 0.028 (inactive).
The figure for GEMIN5 (UniProt Q8TEQ6) is -0.012 (inactive); for FXR2 (UniProt P51116) it is -0.01 (inactive); for ENO1 isoform 2 (UniProt P06733) it is -0.035 (inactive).
As for GABPB1 (UniProt Q06547), the log2 fold change was 0.012 (inactive).
The figure for GABPB1 isoform 3 (UniProt Q06547) is -0.051 (inactive); for EIF2B4 (UniProt Q9UI10) it is -0.027 (inactive).
Then FYN (UniProt P06241), with 0.025 (inactive).
The figure for DUS2 (UniProt Q9NX74) is 0.017 (inactive); for FBXO45 (UniProt P0C2W1) it is -0.033 (inactive); for EP400 isoform 5 (UniProt Q96L91) it is -0.007 (inactive).
As to ECI2 (UniProt O75521), the log2 fold change was 0.024 (inactive).
Then FBLL1 (UniProt A6NHQ2), with -0.008 (inactive); and FADS3 (UniProt Q9Y5Q0), with -0.052 (inactive); and FANCD2 isoform 1 (UniProt Q9BXW9), with 0.019 (inactive).
DYRK1A (UniProt Q13627): the log2 fold change is -0.004 (inactive).
The figure for GGA2 (UniProt Q9UJY4) is 0.064 (inactive); for DYNC1I2 isoform 5 (UniProt Q13409) it is -0.001 (inactive); for EXOC1 (UniProt Q9NV70) it is -0.047 (inactive).
Then FAM83A (UniProt Q86UY5), with 0.097 (inactive); and DST (UniProt Q03001), with 0.046 (inactive).
As for GCN1 (UniProt Q92616), the log2 fold change was -0.086 (inactive).
For the target FDX2 (UniProt Q6P4F2), the log2 fold change is 0.044 (inactive).
Then ENO1, A0A2R8YEM5, with 0.011 (inactive).
